Compounds with a hit are over-represented: about 3.3% of the library has one in this group of screens.
C2C12 statin = suppressors of statin myotoxicity in C2C12 myotubes, primary screen, cell-based, single point, plate reader. C2C12 myotubes + simvastatin, ATP luminescence, 48 h; scaled: DMSO 0, geranylgeraniol control 100. rescue of ATP level, % at 7.49 µM. hit rate 0.78% among 330,000. AID 602340, 2012;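 active = mean ATP rescue above about 67%, or every replicate alone reaching that limit, limit read from the data, passing the limit was not always enough; inconclusive = no clear call, values can overlap the other calls; inactive = mean under the limit and some replicate under it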;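 also: myotubes were challenged with 10 µM simvastatin during compound exposure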
Wnt bcat act = Wnt/beta-catenin pathway activators, primary screen, cell-based, plate reader, single point; hit rate 1.2% among 300,000; AID 743398, 2014; Wnt/beta-catenin reporter cell assay, activator; activation, % at 9.35 µM; in the data active = activation above about 30%, passing the limit was not always enough; inconclusive = no clear call, values can overlap the other calls;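 also: 0% = neutral control wells and 100% = positive control wells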
MITF TRPM1 HTS = activators of MITF-driven TRPM1 promoter reporter, primary screen, cell-based, SK-MEL-5, luciferase, single point; activation, % at 12.5 µM; SK-MEL-5 TRPM1-promoter luciferase, 24 h; % of positive control, neutral wells = 0; hit rate 0.75% among 300,000;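 active = mean activation of at least 80% with every replicate also reaching 80%; inconclusive = mean reaches 80% but some replicate falls short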;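 also: 0% = neutral control wells and 100% = parthenolide positive control wells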
GAA850 FXN act = FXN promoter activators, primary screen, cell-based, luciferase luminescence, HEK293 lucGAA850 | AID 540364, 2011 | activation, % at 6 µM | HEK293 lucGAA850 FXN promoter luciferase reporter, 24 h; percent of 10 µM SAHA response | hit rate 0.56% among 360,000;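 active = activation above the average of all compounds screened plus 3 SD, cutoff fixed separately per campaign, cut at about 7.5% in these data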;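 also: 0% = DMSO wells and 100% = 10 µM SAHA wells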
esBAF inh = Bmi1 luciferase reporter increase in mESCs, primary screen, esBAF inhibitor project, mouse ES cells, Bmi1 luciferase knock-in, single point. 24 h; 100% = twice the neutral-well signal. reporter increase, % at 12.5 µM. hit rate 2% among 350,000. AID 602393, 2012; in the data active = activation above about 40%; inconclusive = no clear call, values can overlap the other calls;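 also: 0% = median of the plate's neutral control wells and 100% = double that signal; a rise in the Bmi1 reporter signal indicates esBAF inhibition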
* = called active by the depositor; ? = inconclusive; . = not tested or not shown.

SMILES	C2C12 statin	Wnt bcat act	MITF TRPM1 HTS	GAA850 FXN act	esBAF inh
[O-]/[N+](=C/c1ccc(F)cc1)c1ccc(Cl)cc1	16.1	.	49.6	2.8	.
COc1ccc(N=Nc2c(N)nn(C)c2N)cc1	-6.1	8.9	54.6	0.2	44.5*
Cc1ccc(Cn2c3ccccc3c3cn[nH]c(=O)c32)cc1	35.8	-2.6	-5.8	1.5	1.7
O=C(Nc1ccc2oc(-c3ccccc3)nc2c1)c1ccncc1	-18.8	.	19.0	-1.8	54.1*
COC(=O)c1ccccc1NC(=O)c1ccc2nccnc2c1	-2.5	-0.8	10.0	-0.6	11.0
COc1ccc(S(=O)(=O)N[C@H]2CC[C@H](CC(=O)O)O[C@@H]2CO)cc1	20.0	.	.	.	1.0
COc1ccccc1CNC(=O)C[C@H]1C[C@@H]2c3cc(N(C)C)ccc3O[C@@H]2[C@H](CO)O1	-3.2	.	.	.	5.6
C[C@H]1CCCCO[C@@H](CN(C)C)[C@@H](C)CN([C@@H](C)CO)C(=O)c2cc(NC(=O)CCC(F)(F)F)ccc2O1	-12.4	.	.	.	-3.1
C[C@@H]1CN([C@@H](C)CO)C(=O)c2cccc(NC(=O)c3cnccn3)c2O[C@H]1CN(C)C(=O)Nc1ccc(F)cc1	6.6	.	.	.	-1.7
CC(C)c1nc2sc3c(NCc4ccccc4)ncnc3c2c2c1COC(C)(C)C2	-7.7	.	-3.0	0.8	-0.4
C[C@@H]1CN([C@H](C)CO)C(=O)c2cc(C#CC3CC3)cnc2O[C@@H]1CN(C)C(=O)C1CCCCC1	16.8	.	.	.	.
CC1CCN(C(=O)c2cc(F)c(F)cc2Cl)CC1	134.9*	0.4	.	0.9	-9.0
O=C(N/N=C/c1c[nH]c2ccccc12)c1ccc2c(c1)OCCO2	-8.0	2.5	.	-2.2	51.3*
CN(C)Cc1csc(NC(=O)Nc2ccccc2-c2ccccc2)n1	-0.1	2.2	.	2.0	-1.7
CN(C)c1ccc(/C=C/C(=O)c2ccccc2)cc1[N+](=O)[O-]	-15.9	33.9*	33.5	1.9	62.2*
CC(C)=CCC/C(C)=C/CNC(=O)C[C@H]1C[C@H](C(=O)N2CCCCC2)[C@@]2(CCc3ccccc3)c3[nH]c4ccc(Cl)cc4c3CCN2C1=O	-1.9	-2.9	7.9	-1.3	-4.0
COc1ccc(S(=O)(=O)Nc2ccc3c(c2)C(=O)N([C@H](C)CO)C[C@@H](C)[C@H](CN(C)C(=O)Nc2ccc(F)cc2)OCCCC[C@@H](C)O3)cc1	-0.6	.	.	.	3.0
CCCc1cc2c(cc1NC(=O)c1ccc(C)cc1)OCO2	91.5*	.	2.5	2.2	27.9
COc1cc(OC)cc(C(=O)Nc2ccc3c(c2)OCCO3)c1	-43.5	14.4	.	2.4	41.8*
O=C(NC(=O)c1ccc(C(F)(F)F)cc1)Nc1ccc(-c2cnco2)cc1	.	-2.1	.	2.9	.
CC(=O)c1ccc(-c2cc([C@H]3[C@H]4C=CC[C@@H](C)[C@@H]4C(=O)N3Cc3ccccc3)ccc2F)cc1	159.9*	-5.6	-6.6	-1.1	-29.2
COC(=O)c1ccc(CNC(=O)CSC2=NCCS2)cc1	.	.	10.4	2.5	.
CC(=O)c1c(C)[nH]c(C(=O)OCc2cccc(Cl)c2)c1C	0.7	-0.1	31.3	4.7	46.2*
Cc1ccc(OCC(=O)Nc2ccc(F)cc2)c([N+](=O)[O-])n1	.	12.1	104.0*	3.7	.
CC1CCCN(C(=O)CSc2nnc(-c3cccs3)o2)C1 (configuration not stated)	1.8	13.5	89.1*	4.5	14.7
SMILES	C2C12 statin	Wnt bcat act	MITF TRPM1 HTS	GAA850 FXN act	esBAF inh
CCCNC(=O)C[C@H]1CC[C@@H]2[C@@H](COc3ccc(NC(=O)Nc4ccccc4F)cc3C(=O)N2C)O1	15.7	.	.	.	-4.8
Cc1cc(N2CCN(C(=O)c3ccco3)CC2)n2ncnc2n1	.	-4.7	8.3	0.6	.
O=C(COC(=O)c1ccc[nH]c1=O)NCCc1ccc(Cl)cc1Cl	.	49.7*	4.3	3.5	.
CCOc1ccc(-c2ccc(SCC(=O)NC3CCCCC3)nn2)cc1	-9.7	20.4	94.5*	4.4	?
COc1ncccc1-c1nnn(-c2ccc(C)cc2)n1	3.9	39.3*	56.8	1.5	?
O=c1c2ccccc2nnn1CCc1ccccc1	-18.1	42.7*	.	0.6	20.1
COc1ccc(OC)c(C(=O)COC(=O)c2c(OC)cccc2OC)c1	58.0	.	4.0	1.9	-0.6
Cc1ccc(NC(=S)NCCc2ccccc2)nc1	.	8.2	84.3*	7.2	.
C[C@@H]1CN([C@H](C)CO)S(=O)(=O)c2ccc(C3=CCCC3)cc2O[C@H]1CN(C)C(=O)C1CCC1	-45.0	.	.	.	-4.0
Cc1cc(C(=O)CN2C(=O)NC(CC(C)C)C2=O)c(C)n1C1CC1 (configuration not stated)	0.8	5.1	29.3	4.8	43.1*
CNC(=O)C[C@@H]1CC[C@@H]2[C@H](COc3ccc(NC(=O)NCc4ccccc4)cc3C(=O)N2C)O1	9.9	.	.	.	-5.4
Cc1ccccc1S(=O)(=O)NCC[C@H]1CC[C@@H](NC(=O)C2CC2)[C@H](CO)O1	-7.5	.	.	.	1.3
CCC(=O)N[C@@H]1CC[C@@H](CCNC(=O)Nc2ccc(F)cc2)O[C@H]1CO	-3.4	.	.	.	6.5
COCC(=O)N1[C@H](C(=O)N2CCCCC2)[C@@H](CO)[C@@H]2Cn3c(ccc(C4=CCCC4)c3=O)[C@@H]21	19.3	.	.	.	-0.4
CC(C)NC(=O)N(C)C[C@H]1Oc2ccc(NC(=O)CCC(F)(F)F)cc2C(=O)N([C@H](C)CO)C[C@H]1C	-5.1	.	.	.	3.3
C[C@@H]1CN([C@H](C)CO)C(=O)Cc2cc(NC(=O)Cn3cnnn3)ccc2O[C@H]1CN(C)Cc1ccc(-c2ccccc2)cc1	61.9	.	.	.	-1.3
Cc1ccc(NS(=O)(=O)c2ccc(-c3ccc(=O)[nH]n3)o2)cc1N(C)C	-5.7	-1.6	0.8	1.0	20.6
CC(=O)Nc1ccc2c(c1)ncn2-c1ccc(C)cc1	.	42.5*	39.0	5.1	.
CCOC(=O)N1CCN(C(=O)c2ccc3nc(N4CCC(C)CC4)sc3c2)CC1	19.3	.	10.7	6.4	57.7*
COc1ccc(C(=O)NCCNc2ccccc2[N+](=O)[O-])cc1	-3.4	-3.2	66.0	4.5	74.3*
O=C(O)C1CCCCC1C(=O)Nc1ccccn1 (configuration not stated)	105.0*	1.3	.	1.5	-1.0
O=C(Nc1nc(-c2ccc(F)cc2)cs1)C1CCCO1 (configuration not stated)	.	44.7*	85.1*	3.6	.
COc1ccccc1NNC(=O)c1cc(C(C)(C)C)nn1Cc1ccccc1	.	54.0*	.	-0.1	.
NC(=O)COC(=O)c1ccc2c(c1)S(=O)(=O)c1ccccc1C2=O	-2.7	-1.0	-6.3	-0.3	-2.7
O=C(C[C@H]1CC[C@@H](NC(=O)Nc2ccc(C(F)(F)F)cc2)[C@@H](CO)O1)NCc1ccccn1	-3.6	.	.	.	0.9
Cc1[nH]n(-c2cccc(Cl)c2)c(=O)c1C=NC12CN3CN(CN(C3)C1)C2	3.7	.	8.1	2.4	-0.6
CC(=O)C(=Nc1ccccc1Cl)NNc1ccc(Cl)cc1	151.6*	-1.6	-7.1	3.1	-3.5
